From PubChem BioAssay (NCATS) come the findings set out here.

Records with an inconclusive call do not appear. The source made the active and inactive calls. The call rests on the fitted dose curve; in most records, active means well fitted cell-killing curve with a large enough effect; inconclusive means small, poorly fitted or top-dose-only effect, or effect the other way; inactive means no such curve, though single readings can be large or run the other way. Non-standard residues stand in square brackets, D forms with d. Residues, ends and D or L forms follow the SMILES beside them. *: point of attachment. Nva = CCC[C@H](N)C(=O)O; Cbz = O=C(OCc1ccccc1)*
Potency means the concentration at half of the fitted maximal effect.

This experiment in a line: Quantitative High-Throughput drug screen in 47 multiple myeloma cell lines against the NCATS MIPE library collection: JJN3_DSMZ cell viability assay (AID 1918966; further: nearly all actives have a fitted effect of over 50% in size). The following applies: JJN3 myeloma cells viability, CellTiter-Glo ATP, 48 h; series mostly up to 45.8 µM. The text has this:
PI: Beverly A. Mock Ph.D.
Laboratory of Cancer Biology and Genetics,
Center for Cancer Research, National Cancer Institute,
National Institute of Health, Bethesda, Maryland
Drug resistance and disease progression are common in multiple myeloma (MM) patients, underscoring the need for new therapeutic combinations. […] We hypothesized that effective combinations would reduce MYC expression and enhance p16 activity. […] These preclinical data identify potentially useful drug combinations for evaluation in drug-resistant MM and reveal potential mechanisms of combined drug sensitivity.
Described herein is the primary MIPE qHTS used to cherrypick compounds. Validated compounds were then further tested for potential synergistic activiy.
[1] Peat TJ, Gaikwad SM, Dubois W, Gyabaah-Kessie N, Zhang S, Gorjifard S, Phyo Z, Andres M, Hughitt VK, Simpson RM, Miller MA, Girvin AT, Taylor A, Williams D, D'Antonio N, Zhang Y, Rajagopalan A, Flietner E, Wilson K, Zhang X, Shinn P, Klumpp-Thomas C, McKnight C, Itkin Z, Chen L, Kazandijian D, Zhang J, Michalowski AM, Simmons JK, Keats J, Thomas CJ, Mock BA. Drug combinations identified by high-throughput screening promote cell cycle transition and upregulate Smad pathways in myeloma. Cancer Lett. 2023 Aug 1;568:216284. doi: 10.1016/j.canlet.2023.216284. Epub 2023 Jun 24. PMID: 37356470; PMCID: PMC10408729.
SEQUENCE No. (e.g., 1, 2, 3, etc.); […] (e.g., Cells, Incubation, Reagent, etc.); VALUE and DESCRIPTION.
1; Cells; 5 uL; white, solid bottom 1536-well Greiner assay plate.
2; Compounds; 23 nL; Kalypsis pin tool (Wako USA) equipped with a 1536-well pin head to transfer to the assay plates.
3; Incubation; 48 hours; 37C incubation.
4; Reagent;5uL; CellTiter Glo (Promega).
5; Detector; 425V; Luminescence; Viewlux PerkinElmer.
NOTES (numbers refer to Sequence numbers above)
1. The cell-based screening methods employed in this study were like those previously published. Briefly, the corresponding myeloma cell lines were screened in 1,536-well plates with 500 cells, 5-uL per well for inhibition of cell viability (assessed by measuring ATP levels with CellTiterGlo).
2. NCATS MIPE 4.0 library of approved and investigational drugs were added using the Kalypsis pin tool. Wells treated with DMSO only for 100% viability and media only wells for 0% viability were used as controls.
3. The assay plates were covered and incubated for 48 hours in a 37C, 5% CO2 incubator with controlled humidity.
4. After 48 hours, CellTilter-GloTM luminescent substrate mix (Promega) reagent was added to the assay plate and plates we incubated for 5 min at room temperature.
5. Signal was measured as median relative luminescence units on a ViewLux (PerkinElmer) multiplate reader.
[1] Heske CM, Davis MI, Baumgart JT, Wilson K, Gormally MV, Chen L, Zhang X, Ceribelli M, Duveau DY, Guha R, Ferrer M, Arnaldez FI, Ji J, Tran HL, Zhang Y, Mendoza A, Helman LJ, Thomas CJ. Matrix Screen Identifies Synergistic Combination of PARP Inhibitors and Nicotinamide Phosphoribosyltransferase (NAMPT) Inhibitors in Ewing Sarcoma. Clin Cancer Res. 2017 Dec 1;23(23):7301-7311. doi: 10.1158/1078-0432.CCR-17-1121. Epub 2017 Sep 12. PMID: 28899971; PMCID: PMC6636827.
Turning to `FC(F)(F)c1ccc(Nc2nc3ccc(Oc4ccnc(-c5ncc(C(F)(F)F)[nH]5)c4)cc3[nH]2)cc1`, the Potency was 20.9 µM (active).

Take `C=C1C[C@@]2(O)O[C@@]3(C[C@H]2C(C)C)[C@H](C)CC[C@H]13`: the Potency result is “inactive”.

With `CC(C=CC=C(C)C=CC1=C(C)CCCC1(C)C)=CC=CC=C(C)C=CC=C(C)C=CC1=C(C)CCCC1(C)C`, the Potency was 14.8 µM (active).

Regarding `O=C1NCCc2[nH]c(-c3ccncc3)cc21`, the Potency was 2.09 µM (active).

In the case of `Cc1[nH]c(C=C2C(=O)Nc3ccccc32)c(C)c1CCC(=O)O`, the Potency is 18.7 µM (active).

Take `O=C(C=Cc1ccc(CN(CCO)CCc2c[nH]c3ccccc23)cc1)NO`: the Potency was 0.0935 µM (active).

For the molecule `O=c1c(O)c(-c2ccc(O)c(O)c2)oc2cc(O)ccc12`, the Potency was 20.9 µM (active).

On to `O=C(Nc1cc2cc[nH]c2cn1)c1ccccc1`, for which the Potency was 9.35 µM (active).

Take `CCC[C@@H](C=O)NC(=O)[C@H](CC(C)C)NC(=O)[C@H](CC(C)C)NC(=O)OCc1ccccc1` (Cbz-Leu-Leu-[Nva]-aldehyde): the Potency was 1.18 µM (active).

In the case of `N#Cc1c(NC(=O)c2cccc3ccccc23)sc2c1CCCC2`, the Potency is 2.64 µM (active).

Regarding `CCCNC(=O)[C@H]1O[C@H]1C(=O)N[C@H](C(=O)N1CCC[C@@H]1C(=O)OC)C(C)CC` (stereo not given in full), the Potency was 2.96 µM (active).

As to `C=C(C)[C@@H]1CC[C@]2(C)CC[C@]3(C)[C@H](CC[C@@H]4[C@@]5(C)CC[C@H](O)C(C)(C)[C@H]5CC[C@]43C)[C@@H]12`, the Potency result was “inactive”.

`CCc1ccc(C(=O)Nc2cc(CN3CCN(C)CC3)cc(C(F)(F)F)c2)cc1C#Cc1cnc2ccnn2c1`: the Potency is 20.9 µM (active).

On to `Cc1ccc(O)c(C(CCN(C(C)C)C(C)C)c2ccccc2)c1` (stereo not given), for which the Potency result is “inactive”.

For `CCCNS(=O)(=O)Nc1ncnc(OCCOc2ncc(Br)cn2)c1-c1ccc(Br)cc1`, the Potency entry is “inactive”.

On to `CN(C)CC[C@H](c1ccc(Cl)cc1)c1ccccn1`, for which the Potency entry is “inactive”.

Consider `Cn1cc(CNCC2CCN(c3ncc(C(=O)NO)cn3)CC2)c2ccccc21`, for which the Potency was 0.0296 µM (active).

On to `Cc1cc(Nc2ncc3c(n2)N(C)C(=O)N(c2cc(NC(=O)c4cccc(C(F)(F)F)c4)ccc2C)C3)n(C)n1`, for which the Potency was 1.32 µM (active).

As to `NS(=O)(=O)OC[C@@H]1C[C@@H](n2ccc3c(N[C@H]4CCc5ccccc54)ncnc32)C[C@H]1O`, the Potency was 1.32 µM (active).

Take `C=CC(=O)Nc1cc(NC(=O)c2ccc(C)c(NC(=O)c3ccno3)c2)cc(C(F)(F)F)c1`: the Potency was 18.7 µM (active).

With `Cn1cc(C2=C(c3c4n(c5ccccc35)CCC(CN)C4)C(=O)NC2=O)c2ccccc21` (stereo not given), the Potency is 9.35 µM (active).

Turning to `CN(C)c1ccc(C(=O)NCCCCCCC(=O)NO)cc1`, the Potency was 1.05 µM (active).

On to `CCN(CC)CCNC(=O)c1c(C)[nH]c(C=C2C(=O)Nc3ccc(F)cc32)c1C`, for which the Potency is 6.05 µM (active).

As to `COc1ccc(S(=O)(=O)Nc2cc(-c3c(O)ccc4ccccc34)c(O)c3ccccc23)cc1`, the Potency is 8.33 µM (active).

With `Cc1nc(NC(=O)N2CCC[C@@H]2C(N)=O)sc1-c1ccnc(C(C)(C)C(F)(F)F)c1`, the Potency was 6.62 µM (active).

Regarding `OCC(O)C(O)C(O)CO` (stereo not given), the Potency is 2.96 µM (active).

Take `N#Cc1ccc(COC[C@H]2O[C@@H](n3c(NCc4ccc(Cl)c(Cl)c4)nc4c(N)ncnc43)[C@@H](O)[C@@H]2O)cc1`: the Potency was 0.469 µM (active).

Take `C[C@]12CC[C@@H]3c4ccc(O)cc4CC[C@H]3[C@H]1CC[C@H]2O`: the Potency was 23.5 µM (active).

Consider `COc1cc([C@@H]2c3cc4c(cc3[C@H](O)[C@H]3COC(=O)[C@@H]23)OCO4)cc(OC)c1OC`, for which the Potency was 0.526 µM (active).

As for `Cc1coc2c1C(=O)C(=O)c1c-2ccc2c(C)cccc12`, the Potency is 18.7 µM (active).

With `COc1cc(O)c2c(c1)C1OC1C[C@H](O)[C@H](O)C(=O)C=CC[C@H](C)OC2=O` (stereo not given in full), the Potency was 5.26 µM (active).

In the case of `COc1cc2c(Nc3ccc(Cl)c(Cl)c3F)ncnc2cc1OCC1C[C@@H]2CN(C)C[C@H]2C1`, the Potency is 1.32 µM (active).

Take `CCOC(=O)C=C[C@H](C[C@@H]1CCNC1=O)NC(=O)[C@@H](CC(=O)[C@@H](NC(=O)c1cc(C)on1)C(C)C)Cc1ccc(F)cc1`: the Potency entry was “inactive”.

In the case of `CN1CCCN(C(=O)c2cccc(-c3ccc(C=C4C(=O)Nc5ccc(Cl)cc54)o3)c2)CC1`, the Potency was 18.7 µM (active).

With `Nc1nc(=O)n([C@H]2CSC(CO)O2)cc1F` (stereo not given in full), the Potency result was “inactive”.

Consider `CC(C)N1[N]C(=C2C=c3cc(O)ccc3=N2)c2c(N)ncnc21`, for which the Potency is 0.209 µM (active).

On to `CCOc1cc2ncc(C#N)c(Nc3ccc(OCc4ccccn4)c(Cl)c3)c2cc1NC(=O)C=CCN(C)C`, for which the Potency was 5.9 µM (active).

For `CCOC(=O)N1CCN([N+]([O-])=NOc2ccc([N+](=O)[O-])cc2C#N)CC1`, the Potency was 0.418 µM (active).

In the case of `C=CC(=O)N1CCc2ccc(-n3c(=O)ccc4cnc5ccc(-c6cnn(C)c6)cc5c43)cc21`, the Potency is 1.05 µM (active).

With `CCc1cnn2c(NCc3ccc[n+]([O-])c3)cc(N3CCCC[C@@H]3CCO)nc12`, the Potency was 0.0118 µM (active).
